# PubChem BioAssay (NCI)
# Compounds without any hit were thinned out: in the full panel of roughly 79,000, 15% have a hit. A number with no mark means an inactive call. The source made the active and inactive calls. Rule as the data show it: active = growth inhibition above about 70%; inactive = the rest.
# Assays:
# [1] = NCI Yeast Anticancer Drug Screen. Data for the rad52 strain (AID 147);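 also: 0% = growth of vehicle-treated control cultures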; settings: S. cerevisiae rad52 mutant growth inhibition, stronger effect = higher value
# Procedure, shortened: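 Here a repair-compromised yeast strain receives each compound; its growth is then quantified and normalised to vehicle-only controls.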
# [2] = NCI Yeast Anticancer Drug Screen. Data for the wt1 strain (AID 149);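 also: 0% = growth of vehicle-treated wt1 cultures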; settings: S. cerevisiae wt1 strain (SPY 50644) growth inhibition, stronger effect = higher value
# Procedure, shortened: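 Using yeast strain wt1, compound-induced growth inhibition was determined against vehicle-treated cultures.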
# [3] = NCI Yeast Anticancer Drug Screen. Data for the rad50EPP+ strain (AID 151);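 also: 0% = growth of vehicle-treated control cultures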; settings: S. cerevisiae rad50 mutant strain, stronger effect = higher value
# Procedure, shortened: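 Read-out is yeast growth inhibition relative to vehicle; cells used were the rad50EPP+ strain.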
# [4] = NCI Yeast Anticancer Drug Screen. Data for the rad50 strain (AID 155);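 also: 0% = growth of vehicle-only cultures of the same strain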; settings: S. cerevisiae rad50 strain growth inhibition, stronger effect = higher value
# Procedure, shortened: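 Relative growth inhibition (compound vs vehicle) was measured in yeast with a defined repair-gene alteration.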
# [5] = NCI Yeast Anticancer Drug Screen. Data for the mec2-1 strain (AID 157); settings: S. cerevisiae mec2-1 strain, stronger effect = higher value
# Procedure, shortened: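 Using mec2-1 yeast: add compound, measure growth, express inhibition versus vehicle-treated cultures.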
# [6] = NCI Yeast Anticancer Drug Screen. Data for the rad14 strain (AID 159);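 also: 0% = growth of vehicle-treated control cultures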; settings: S. cerevisiae rad14 strain growth inhibition, stronger effect = higher value
# Procedure, shortened: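 Screen for anticancer potential: a yeast strain altered in DNA damage repair is grown with compound, and reduced growth is quantified against vehicle controls.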
# [7] = NCI Yeast Anticancer Drug Screen. Data for the sgs1 mgt1 strain (AID 161);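 also: 0% = growth of cultures given vehicle only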; settings: S. cerevisiae sgs1 mgt1 strain, stronger effect = higher value
# Procedure, shortened: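 This yeast growth screen uses a strain with defined DNA-repair lesions; compound-treated growth is compared with vehicle-treated growth.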
# [8] = NCI Yeast Anticancer Drug Screen. Data for the CLN2oe strain (AID 163);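 also: 0% = growth of vehicle-only control cultures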; settings: S. cerevisiae CLN2oe strain, stronger effect = higher value
# Procedure, shortened: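 Whole-cell yeast growth assay. A strain engineered for altered cell-cycle control received compound, and inhibition relative to vehicle-treated cultures was recorded.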
# [9] = NCI Yeast Anticancer Drug Screen. Data for the cln2 rad14 strain (AID 165);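 also: 0% = growth equal to vehicle treated cultures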; settings: S. cerevisiae cln2 rad14 strain, stronger effect = higher value
# Procedure, shortened: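 Yeast strain cln2 rad14, bearing defects in cell cycle control and DNA repair, serves as the test system; values reflect growth inhibition compared with vehicle.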
# [10] = NCI Yeast Anticancer Drug Screen. Data for the bub3 strain (AID 167); settings: S. cerevisiae bub3 mutant strain, stronger effect = higher value
# Procedure, shortened: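 Screening used yeast with an engineered genetic alteration affecting cell cycle control. Compound-exposed cultures were compared with vehicle cultures, and reduced growth was taken as inhibition.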
# [11] = NCI Yeast Anticancer Drug Screen. Data for the wt2 strain (AID 169);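 also: 0% = growth of vehicle-treated yeast cultures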; settings: S. cerevisiae wt2 strain growth inhibition, stronger effect = higher value
# Procedure, shortened: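 Treated yeast vs. vehicle-treated yeast: growth inhibition determined.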
# [12] = NCI Yeast Anticancer Drug Screen. Data for the mlh1 strain (AID 171);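 also: 0% = growth of vehicle-treated control cultures of the same strain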; settings: S. cerevisiae mlh1 strain growth inhibition, stronger effect = higher value
# Procedure, shortened: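 A yeast strain with a defined genetic lesion serves as the test organism. Cultures receive compound or vehicle, and growth is measured.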
# [13] = NCI Yeast Anticancer Drug Screen. Data for the sgs1 strain (AID 173);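 also: 0% = growth of vehicle-only control cultures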; settings: S. cerevisiae sgs1 mutant, stronger effect = higher value
# Procedure, shortened: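 A genetically defined yeast mutant is incubated with the test compound, and its growth is compared to that of the same strain given vehicle.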
# [14] = NCI Yeast Anticancer Drug Screen. Data for the mlh1 rad18 strain (AID 175); settings: S. cerevisiae mlh1 rad18 strain growth inhibition, stronger effect = higher value
# Procedure, shortened: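 Steps: expose repair-defective yeast to compound; measure growth; express inhibition against vehicle-treated controls.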
# [15] = NCI Yeast Anticancer Drug Screen. Data for the rad18 strain (AID 177); settings: S. cerevisiae rad18 mutant growth inhibition, stronger effect = higher value
# Procedure, shortened: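 Measured value is growth inhibition of a yeast strain bearing a DNA repair alteration, referenced to vehicle-treated cells.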
# [16] = at 5.0 µM (retest, dose inferred, filed as 0.5)
# [17] = at 50.0 µM (retest, dose inferred, filed as 5.0)
smiles,measurement,setting,value
Nc1ccc(N=Nc2ccc(-c3ccc(O)cc3)cc2)c2ccc(S(=O)(=O)O)cc12,growth inhibition,[1]; at 1.2 µM,-3%
same,growth inhibition,[1]; at 3.7 µM,2%
same,growth inhibition,[1]; at 11.0 µM,17%
same,growth inhibition,[1]; at 33.0 µM,39%
same,growth inhibition,[1]; at 100.0 µM,54%
same,growth inhibition,[2]; at 1.2 µM,0%
same,growth inhibition,[2]; at 3.7 µM,1%
same,growth inhibition,[2]; at 11.0 µM,6%
same,growth inhibition,[2]; at 33.0 µM,10%
same,growth inhibition,[2]; at 100.0 µM,15%
same,growth inhibition,[3]; at 1.2 µM,7%
same,growth inhibition,[3]; at 3.7 µM,25%
same,growth inhibition,[3]; at 11.0 µM,67%
same,growth inhibition,[3]; at 33.0 µM,79% (active)
same,growth inhibition,[3]; at 100.0 µM,78% (active)
same,growth inhibition,[4]; at 1.2 µM,1%
same,growth inhibition,[4]; at 3.7 µM,1%
same,growth inhibition,[4]; [16],8%
same,growth inhibition,[4]; at 11.0 µM,17%
same,growth inhibition,[4]; at 33.0 µM,25%
same,growth inhibition,[4]; [17],57%
same,growth inhibition,[4]; at 50.0 µM,82.9% (active)
same,growth inhibition,[4]; at 100.0 µM,43%
same,growth inhibition,[5]; at 1.2 µM,2%
same,growth inhibition,[5]; at 3.7 µM,3%
same,growth inhibition,[5]; [16],15%
same,growth inhibition,[5]; at 11.0 µM,8%
same,growth inhibition,[5]; at 33.0 µM,14%
same,growth inhibition,[5]; [17],10%
same,growth inhibition,[5]; at 50.0 µM,34.9%
same,growth inhibition,[5]; at 100.0 µM,23%
same,growth inhibition,[6]; at 1.2 µM,-1%
same,growth inhibition,[6]; at 3.7 µM,-1%
same,growth inhibition,[6]; at 11.0 µM,4%
same,growth inhibition,[6]; at 33.0 µM,11%
same,growth inhibition,[6]; at 100.0 µM,30%
same,growth inhibition,[7]; [16],1%
same,growth inhibition,[7]; [17],15%
same,growth inhibition,[7]; at 50.0 µM,19.1%
same,growth inhibition,[8]; at 1.2 µM,1%
same,growth inhibition,[8]; at 3.7 µM,2%
same,growth inhibition,[8]; at 11.0 µM,0%
same,growth inhibition,[8]; at 33.0 µM,-1%
same,growth inhibition,[8]; at 100.0 µM,-3%
same,growth inhibition,[9]; [16],45%
same,growth inhibition,[9]; [17],13%
same,growth inhibition,[9]; at 50.0 µM,47.1%
same,growth inhibition,[10]; at 1.2 µM,-1%
same,growth inhibition,[10]; at 3.7 µM,-4%
same,growth inhibition,[10]; [16],9%
same,growth inhibition,[10]; at 11.0 µM,-2%
same,growth inhibition,[10]; at 33.0 µM,15%
same,growth inhibition,[10]; [17],12%
same,growth inhibition,[10]; at 50.0 µM,38.4%
same,growth inhibition,[10]; at 100.0 µM,-9%
same,growth inhibition,[11]; at 1.2 µM,-1%
same,growth inhibition,[11]; at 3.7 µM,2%
same,growth inhibition,[11]; at 11.0 µM,5%
same,growth inhibition,[11]; at 33.0 µM,16%
same,growth inhibition,[11]; at 100.0 µM,21%
same,growth inhibition,[12]; at 1.2 µM,3%
same,growth inhibition,[12]; at 3.7 µM,3%
same,growth inhibition,[12]; at 11.0 µM,6%
same,growth inhibition,[12]; at 33.0 µM,-19%
same,growth inhibition,[12]; at 100.0 µM,18%
same,growth inhibition,[13]; at 1.2 µM,2%
same,growth inhibition,[13]; at 3.7 µM,8%
same,growth inhibition,[13]; at 11.0 µM,20%
same,growth inhibition,[13]; at 33.0 µM,37%
same,growth inhibition,[13]; at 100.0 µM,40%
same,growth inhibition,[14]; [16],5%
same,growth inhibition,[14]; [17],43%
same,growth inhibition,[14]; at 50.0 µM,55.1%
same,growth inhibition,[15]; at 1.2 µM,-4%
same,growth inhibition,[15]; at 3.7 µM,11%
same,growth inhibition,[15]; at 11.0 µM,48%
same,growth inhibition,[15]; at 33.0 µM,69%
same,growth inhibition,[15]; at 100.0 µM,72% (active)
O=C1/C(=C/c2ccc(Cl)c(Cl)c2)CNC/C1=C\c1ccc(Cl)c(Cl)c1,growth inhibition,[1]; at 1.2 µM,22%
same,growth inhibition,[1]; at 3.7 µM,22%
same,growth inhibition,[1]; at 11.0 µM,27%
same,growth inhibition,[1]; at 33.0 µM,76% (active)
same,growth inhibition,[1]; at 100.0 µM,93% (active)
same,growth inhibition,[2]; at 1.2 µM,28%
same,growth inhibition,[2]; at 3.7 µM,25%
same,growth inhibition,[2]; at 11.0 µM,29%
same,growth inhibition,[2]; at 33.0 µM,63%
same,growth inhibition,[2]; at 100.0 µM,95% (active)
same,growth inhibition,[3]; at 1.2 µM,14%
same,growth inhibition,[3]; at 3.7 µM,27%
same,growth inhibition,[3]; at 11.0 µM,19%
same,growth inhibition,[3]; at 33.0 µM,32%
same,growth inhibition,[3]; at 100.0 µM,32%
same,growth inhibition,[4]; at 1.2 µM,12%
same,growth inhibition,[4]; at 3.7 µM,20%
same,growth inhibition,[4]; [16],19%
same,growth inhibition,[4]; at 11.0 µM,29%
same,growth inhibition,[4]; at 33.0 µM,68%
same,growth inhibition,[4]; [17],62%
same,growth inhibition,[4]; at 50.0 µM,50%
same,growth inhibition,[4]; at 100.0 µM,95% (active)
same,growth inhibition,[5]; at 1.2 µM,25%
same,growth inhibition,[5]; at 3.7 µM,23%
same,growth inhibition,[5]; [16],-9%
same,growth inhibition,[5]; at 11.0 µM,41%
same,growth inhibition,[5]; at 33.0 µM,74% (active)
same,growth inhibition,[5]; [17],74% (active)
same,growth inhibition,[5]; at 50.0 µM,89.8% (active)
same,growth inhibition,[5]; at 100.0 µM,93% (active)
same,growth inhibition,[6]; at 1.2 µM,7%
same,growth inhibition,[6]; at 3.7 µM,8%
same,growth inhibition,[6]; at 11.0 µM,20%
same,growth inhibition,[6]; at 33.0 µM,52%
same,growth inhibition,[6]; at 100.0 µM,92% (active)
same,growth inhibition,[7]; [16],27%
same,growth inhibition,[7]; [17],66%
same,growth inhibition,[7]; at 50.0 µM,89.6% (active)
same,growth inhibition,[8]; at 1.2 µM,15%
same,growth inhibition,[8]; at 3.7 µM,7%
same,growth inhibition,[8]; at 11.0 µM,29%
same,growth inhibition,[8]; at 33.0 µM,48%
same,growth inhibition,[8]; at 100.0 µM,79% (active)
same,growth inhibition,[9]; [16],10%
same,growth inhibition,[9]; [17],42%
same,growth inhibition,[9]; at 50.0 µM,90.4% (active)
same,growth inhibition,[10]; at 1.2 µM,-8%
same,growth inhibition,[10]; at 3.7 µM,-9%
same,growth inhibition,[10]; [16],20%
same,growth inhibition,[10]; at 11.0 µM,13%
same,growth inhibition,[10]; at 33.0 µM,69%
same,growth inhibition,[10]; [17],82% (active)
same,growth inhibition,[10]; at 50.0 µM,91.8% (active)
same,growth inhibition,[10]; at 100.0 µM,92% (active)
same,growth inhibition,[11]; at 1.2 µM,1%
same,growth inhibition,[11]; at 3.7 µM,0%
same,growth inhibition,[11]; at 11.0 µM,-12%
same,growth inhibition,[11]; at 33.0 µM,96% (active)
same,growth inhibition,[11]; at 100.0 µM,97% (active)
same,growth inhibition,[12]; at 1.2 µM,5%
same,growth inhibition,[12]; at 3.7 µM,13%
same,growth inhibition,[12]; at 11.0 µM,35%
same,growth inhibition,[12]; at 33.0 µM,69%
same,growth inhibition,[12]; at 100.0 µM,94% (active)
same,growth inhibition,[13]; at 1.2 µM,29%
same,growth inhibition,[13]; at 3.7 µM,33%
same,growth inhibition,[13]; at 11.0 µM,49%
same,growth inhibition,[13]; at 33.0 µM,78% (active)
same,growth inhibition,[13]; at 100.0 µM,94% (active)
same,growth inhibition,[15]; at 1.2 µM,25%
same,growth inhibition,[15]; at 3.7 µM,16%
same,growth inhibition,[15]; at 11.0 µM,33%
same,growth inhibition,[15]; at 33.0 µM,64%
same,growth inhibition,[15]; at 100.0 µM,94% (active)
COC(=O)C1CCCCC1C(=O)Nc1ccccc1 (stereo not drawn),growth inhibition,[1]; at 1.2 µM,0%
same,growth inhibition,[1]; at 3.7 µM,1%
same,growth inhibition,[1]; at 11.0 µM,1%
same,growth inhibition,[1]; at 33.0 µM,1%
same,growth inhibition,[1]; at 100.0 µM,-2%
same,growth inhibition,[2]; at 1.2 µM,-2%
same,growth inhibition,[2]; at 3.7 µM,-2%
same,growth inhibition,[2]; at 11.0 µM,0%
same,growth inhibition,[2]; at 33.0 µM,-1%
same,growth inhibition,[2]; at 100.0 µM,0%
same,growth inhibition,[3]; at 1.2 µM,-3%
same,growth inhibition,[3]; at 3.7 µM,-1%
same,growth inhibition,[3]; at 11.0 µM,-1%
same,growth inhibition,[3]; at 33.0 µM,-6%
same,growth inhibition,[3]; at 100.0 µM,0%
same,growth inhibition,[4]; at 1.2 µM,-3%
same,growth inhibition,[4]; at 3.7 µM,-1%
same,growth inhibition,[4]; [16],10%
same,growth inhibition,[4]; at 11.0 µM,0%
same,growth inhibition,[4]; at 33.0 µM,0%
same,growth inhibition,[4]; [17],2%
same,growth inhibition,[4]; at 50.0 µM,20.8%
same,growth inhibition,[4]; at 100.0 µM,-3%
same,growth inhibition,[5]; at 1.2 µM,-3%
same,growth inhibition,[5]; at 3.7 µM,-3%
same,growth inhibition,[5]; [16],0%
same,growth inhibition,[5]; at 11.0 µM,-2%
same,growth inhibition,[5]; at 33.0 µM,-4%
same,growth inhibition,[5]; [17],-2%
same,growth inhibition,[5]; at 50.0 µM,10.8%
